{
  "source": "paper PMC7862700",
  "about": "“An all-to-all approach to the identification of sequence-specific readers for epigenetic DNA modifications on cytosine”",
  "experiment_in_all_cases": "DAPPL (digital affinity profiling via proximity ligation, sequencing); 10 mM Tris-HCl pH 7.5, 50 mM NaCl, 1 mM DTT, 4% glycerol, room temperature, 30 min; GST-TFs on glutathione beads, 16-mer random dsDNA library, 0.1% formaldehyde crosslink after washing; high values mean tight binding",
  "key": {"[1]": {"target": "HSF1 (Homo sapiens, UniProt Q00613 1-529)", "sequence (Q00613 whole entry, the tested form may be a part)": "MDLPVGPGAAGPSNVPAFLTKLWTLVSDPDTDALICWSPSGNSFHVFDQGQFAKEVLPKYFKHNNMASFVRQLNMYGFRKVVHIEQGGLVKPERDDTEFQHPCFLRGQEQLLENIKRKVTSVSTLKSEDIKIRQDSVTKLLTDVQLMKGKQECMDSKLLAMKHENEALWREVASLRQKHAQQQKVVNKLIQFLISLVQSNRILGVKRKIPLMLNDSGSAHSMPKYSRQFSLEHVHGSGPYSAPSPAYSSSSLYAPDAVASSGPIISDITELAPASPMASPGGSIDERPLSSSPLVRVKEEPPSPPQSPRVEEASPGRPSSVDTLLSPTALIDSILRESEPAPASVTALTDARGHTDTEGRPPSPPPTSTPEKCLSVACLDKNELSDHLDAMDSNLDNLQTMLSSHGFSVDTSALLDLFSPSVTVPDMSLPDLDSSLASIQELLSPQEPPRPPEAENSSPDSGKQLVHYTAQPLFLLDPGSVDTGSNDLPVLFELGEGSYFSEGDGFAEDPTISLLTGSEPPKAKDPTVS", "details": "protein: recombinant; tags: N-terminal GST; chain copies: 3; dsDNA, one strand shown", "summary_of_the_method": "(§1)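 Binding signal is each hexamer's read frequency for a factor divided by its frequency in the tag-only sample. The factors were GST-fused human transcription factors from yeast, captured on glutathione beads, DNA-barcoded and pooled with that sample. Pools were incubated with 200 nmole of a random double-stranded 16-mer DNA library in Tris/NaCl/DTT/glycerol buffer at room temperature for 30 min, then washed, crosslinked with 0.1% formaldehyde, proximity-ligated with BsaI/T4 ligase (1 h, 37 °C), PCR-amplified and sequenced on an Illumina NextSeq500.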"}, "[2]": {"target": "T1, ELK1 (Homo sapiens, UniProt P19419 1-428)", "T1 sequence": "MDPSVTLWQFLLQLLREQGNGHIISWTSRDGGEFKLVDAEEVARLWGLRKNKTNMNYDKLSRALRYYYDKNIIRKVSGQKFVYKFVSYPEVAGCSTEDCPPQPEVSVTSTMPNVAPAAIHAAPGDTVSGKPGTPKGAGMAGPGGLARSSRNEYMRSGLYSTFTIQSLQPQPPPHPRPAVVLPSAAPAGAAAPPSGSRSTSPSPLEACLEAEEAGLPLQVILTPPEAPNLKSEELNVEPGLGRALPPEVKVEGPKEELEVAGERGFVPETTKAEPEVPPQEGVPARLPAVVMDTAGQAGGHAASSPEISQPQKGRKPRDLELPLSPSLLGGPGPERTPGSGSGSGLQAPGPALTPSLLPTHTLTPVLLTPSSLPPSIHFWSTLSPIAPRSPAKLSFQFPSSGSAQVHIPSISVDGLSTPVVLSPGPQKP", "details": "protein: recombinant; tags: N-terminal GST; dsDNA, one strand shown", "summary_of_the_method": "as §1"}, "[3]": {"target": "T2, ERG (Homo sapiens, UniProt P11308 1-479)", "T2 sequence": "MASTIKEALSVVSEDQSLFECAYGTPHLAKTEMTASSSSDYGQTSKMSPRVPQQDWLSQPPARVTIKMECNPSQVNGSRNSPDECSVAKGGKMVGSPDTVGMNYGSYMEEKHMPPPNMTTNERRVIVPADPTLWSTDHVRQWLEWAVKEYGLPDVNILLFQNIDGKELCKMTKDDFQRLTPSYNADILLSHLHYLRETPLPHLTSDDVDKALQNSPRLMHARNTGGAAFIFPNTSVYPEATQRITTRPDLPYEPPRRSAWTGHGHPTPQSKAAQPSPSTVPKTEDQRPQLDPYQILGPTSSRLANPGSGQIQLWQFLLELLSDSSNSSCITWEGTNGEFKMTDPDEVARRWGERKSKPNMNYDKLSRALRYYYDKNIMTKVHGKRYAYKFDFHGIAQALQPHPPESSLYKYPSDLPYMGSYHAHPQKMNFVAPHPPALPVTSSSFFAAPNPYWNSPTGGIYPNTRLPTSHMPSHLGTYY", "details": "protein: recombinant; tags: N-terminal GST; dsDNA, one strand shown", "summary_of_the_method": "as §1"}, "[4]": {"target": "SPI1 (Homo sapiens, UniProt P17947 1-270)", "details": "protein: recombinant; tags: N-terminal GST; dsDNA, one strand shown", "summary_of_the_method": "as §1"}, "[5]": {"target": "T3, SPIC (Homo sapiens, UniProt Q8N5J4 1-248)", "T3 sequence": "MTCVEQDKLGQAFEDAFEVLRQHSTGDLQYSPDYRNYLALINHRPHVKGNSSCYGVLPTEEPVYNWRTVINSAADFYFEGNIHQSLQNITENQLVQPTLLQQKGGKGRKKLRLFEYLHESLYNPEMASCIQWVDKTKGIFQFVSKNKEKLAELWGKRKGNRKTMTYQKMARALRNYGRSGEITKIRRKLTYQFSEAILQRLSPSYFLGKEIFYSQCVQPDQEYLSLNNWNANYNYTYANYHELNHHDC", "details": "protein: recombinant; tags: N-terminal GST; dsDNA, one strand shown", "summary_of_the_method": "as §1"}, "[6]": {"target": "T4, ELK4 (Homo sapiens, UniProt P28324-2 1-405)", "T4 sequence": "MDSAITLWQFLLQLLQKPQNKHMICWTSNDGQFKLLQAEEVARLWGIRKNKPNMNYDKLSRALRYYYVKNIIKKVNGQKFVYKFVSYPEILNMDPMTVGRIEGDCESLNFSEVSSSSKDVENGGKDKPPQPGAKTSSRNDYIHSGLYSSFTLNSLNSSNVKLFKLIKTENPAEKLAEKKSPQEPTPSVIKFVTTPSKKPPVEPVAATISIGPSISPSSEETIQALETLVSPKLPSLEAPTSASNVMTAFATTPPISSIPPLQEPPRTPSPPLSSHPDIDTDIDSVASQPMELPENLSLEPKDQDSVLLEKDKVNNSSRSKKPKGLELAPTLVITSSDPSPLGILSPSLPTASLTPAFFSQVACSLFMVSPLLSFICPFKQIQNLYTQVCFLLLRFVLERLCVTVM", "details": "protein: recombinant; tags: N-terminal GST; dsDNA, one strand shown", "summary_of_the_method": "as §1"}, "[7]": {"target": "T5, ETV2 (Homo sapiens, UniProt O00321 1-342)", "T5 sequence": "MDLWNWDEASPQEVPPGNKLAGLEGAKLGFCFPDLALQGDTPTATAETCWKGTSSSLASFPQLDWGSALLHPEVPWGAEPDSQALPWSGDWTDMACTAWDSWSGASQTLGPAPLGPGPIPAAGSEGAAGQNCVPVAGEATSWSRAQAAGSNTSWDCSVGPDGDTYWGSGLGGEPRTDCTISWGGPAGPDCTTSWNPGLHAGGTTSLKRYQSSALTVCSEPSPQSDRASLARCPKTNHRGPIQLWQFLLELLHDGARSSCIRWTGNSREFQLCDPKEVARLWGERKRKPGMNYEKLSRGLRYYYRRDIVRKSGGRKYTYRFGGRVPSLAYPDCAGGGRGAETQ", "details": "protein: recombinant; tags: N-terminal GST; dsDNA, one strand shown", "summary_of_the_method": "as §1"}, "[8]": {"target": "CRX (Homo sapiens, UniProt O43186 1-299)", "sequence (O43186 whole entry)": "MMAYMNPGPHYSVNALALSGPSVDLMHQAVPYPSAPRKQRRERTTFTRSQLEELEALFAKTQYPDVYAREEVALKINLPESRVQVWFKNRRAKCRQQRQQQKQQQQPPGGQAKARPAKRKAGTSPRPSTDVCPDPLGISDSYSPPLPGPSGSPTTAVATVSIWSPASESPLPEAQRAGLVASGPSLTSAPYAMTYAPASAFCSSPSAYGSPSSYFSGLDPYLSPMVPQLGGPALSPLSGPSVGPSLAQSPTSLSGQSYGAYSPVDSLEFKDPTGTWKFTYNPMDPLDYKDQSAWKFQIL", "details": "protein: recombinant; tags: N-terminal GST; dsDNA, one strand shown", "summary_of_the_method": "as §1"}, "[9]": {"target": "T6, ERF (Homo sapiens, UniProt P50548 1-548)", "T6 sequence": "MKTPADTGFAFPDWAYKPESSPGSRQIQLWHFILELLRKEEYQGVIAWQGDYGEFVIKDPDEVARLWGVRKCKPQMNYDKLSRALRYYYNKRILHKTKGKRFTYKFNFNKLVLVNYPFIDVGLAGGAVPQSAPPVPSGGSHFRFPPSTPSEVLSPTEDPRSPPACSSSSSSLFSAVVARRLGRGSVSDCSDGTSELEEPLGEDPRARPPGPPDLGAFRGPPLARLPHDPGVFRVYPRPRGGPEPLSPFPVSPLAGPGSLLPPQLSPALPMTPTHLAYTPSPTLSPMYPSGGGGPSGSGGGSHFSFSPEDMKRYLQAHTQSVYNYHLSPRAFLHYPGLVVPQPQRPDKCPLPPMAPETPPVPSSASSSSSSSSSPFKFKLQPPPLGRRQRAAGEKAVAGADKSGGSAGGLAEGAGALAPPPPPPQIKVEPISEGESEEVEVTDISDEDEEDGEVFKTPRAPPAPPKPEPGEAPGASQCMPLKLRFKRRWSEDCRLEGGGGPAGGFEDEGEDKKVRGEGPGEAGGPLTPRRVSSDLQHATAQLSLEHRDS", "details": "protein: recombinant; tags: N-terminal GST; dsDNA, one strand shown", "summary_of_the_method": "as §1"}, "[10]": {"target": "T7, ETV3L (Homo sapiens, UniProt Q6ZN32 1-361)", "T7 sequence": "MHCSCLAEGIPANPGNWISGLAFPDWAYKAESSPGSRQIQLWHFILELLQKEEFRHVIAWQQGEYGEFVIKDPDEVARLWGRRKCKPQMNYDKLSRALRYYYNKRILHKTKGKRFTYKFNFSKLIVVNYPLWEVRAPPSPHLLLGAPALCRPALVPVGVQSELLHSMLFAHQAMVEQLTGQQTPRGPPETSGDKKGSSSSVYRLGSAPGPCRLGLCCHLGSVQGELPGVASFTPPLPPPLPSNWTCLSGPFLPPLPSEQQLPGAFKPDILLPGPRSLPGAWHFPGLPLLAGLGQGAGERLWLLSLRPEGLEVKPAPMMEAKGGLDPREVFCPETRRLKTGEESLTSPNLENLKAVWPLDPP", "details": "protein: recombinant; tags: N-terminal GST; dsDNA, one strand shown", "summary_of_the_method": "as §1"}, "[11]": {"target": "T8, ELF5 (Homo sapiens, UniProt Q9UKW6-2 1-255)", "T8 sequence": "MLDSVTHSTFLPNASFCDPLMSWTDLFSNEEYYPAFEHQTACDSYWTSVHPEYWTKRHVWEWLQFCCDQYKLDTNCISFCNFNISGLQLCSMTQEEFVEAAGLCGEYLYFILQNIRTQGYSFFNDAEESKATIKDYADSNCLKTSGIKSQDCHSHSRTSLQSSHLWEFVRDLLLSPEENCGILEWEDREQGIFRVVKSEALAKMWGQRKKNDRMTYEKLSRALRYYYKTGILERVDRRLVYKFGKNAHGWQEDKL", "details": "protein: recombinant; tags: N-terminal GST; dsDNA, one strand shown", "summary_of_the_method": "as §1"}, "[12]": {"target": "T9, ETV3 (Homo sapiens, UniProt P41162-2 1-143)", "T9 sequence": "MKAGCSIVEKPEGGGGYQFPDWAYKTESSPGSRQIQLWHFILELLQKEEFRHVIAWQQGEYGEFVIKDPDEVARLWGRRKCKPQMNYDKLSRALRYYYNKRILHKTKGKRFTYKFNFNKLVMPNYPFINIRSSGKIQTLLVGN", "details": "protein: recombinant; tags: N-terminal GST; dsDNA, one strand shown", "summary_of_the_method": "as §1"}, "[13]": {"target": "ETV6 (Homo sapiens, UniProt P41212 1-452)", "sequence (P41212 whole entry)": "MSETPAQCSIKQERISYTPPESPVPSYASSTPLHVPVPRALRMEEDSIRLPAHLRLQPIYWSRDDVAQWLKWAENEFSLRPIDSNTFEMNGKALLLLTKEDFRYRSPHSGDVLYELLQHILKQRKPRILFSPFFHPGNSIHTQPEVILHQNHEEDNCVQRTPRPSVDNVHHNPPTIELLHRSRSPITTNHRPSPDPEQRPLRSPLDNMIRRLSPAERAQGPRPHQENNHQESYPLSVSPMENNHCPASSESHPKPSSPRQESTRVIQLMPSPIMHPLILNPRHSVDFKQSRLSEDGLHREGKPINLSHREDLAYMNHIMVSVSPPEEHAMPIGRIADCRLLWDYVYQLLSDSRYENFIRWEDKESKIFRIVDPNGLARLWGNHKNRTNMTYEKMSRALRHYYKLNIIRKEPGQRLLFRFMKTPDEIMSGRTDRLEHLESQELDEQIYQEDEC", "details": "protein: recombinant; tags: N-terminal GST; dsDNA, one strand shown", "summary_of_the_method": "as §1"}},
  "data": [
    {"sequence": "AGGAAT", "values": [
      {"measurement": "binding signal", "setting": "[1]", "value": "1.01 fold enrichment (6-mer frequency, TF over GST control)"}
    ]},
    {"sequence": "AGTATA", "values": [
      {"measurement": "binding signal", "setting": "[2]", "value": "1.05 fold enrichment (6-mer frequency, TF over GST control)"},
      {"measurement": "binding signal", "setting": "[3]", "value": "1 fold enrichment (6-mer frequency, TF over GST control)"},
      {"measurement": "binding signal", "setting": "[4]", "value": "1.04 fold enrichment (6-mer frequency, TF over GST control)"},
      {"measurement": "binding signal", "setting": "[1]", "value": "1.01 fold enrichment (6-mer frequency, TF over GST control)"},
      {"measurement": "binding signal", "setting": "[5]", "value": "1.07 fold enrichment (6-mer frequency, TF over GST control)"},
      {"measurement": "binding signal", "setting": "[6]", "value": "1.03 fold enrichment (6-mer frequency, TF over GST control)"},
      {"measurement": "binding signal", "setting": "[7]", "value": "1.06 fold enrichment (6-mer frequency, TF over GST control)"},
      {"measurement": "binding signal", "setting": "[8]", "value": "1.07 fold enrichment (6-mer frequency, TF over GST control)"},
      {"measurement": "binding signal", "setting": "[9]", "value": "1.01 fold enrichment (6-mer frequency, TF over GST control)"},
      {"measurement": "binding signal", "setting": "[10]", "value": "1.02 fold enrichment (6-mer frequency, TF over GST control)"},
      {"measurement": "binding signal", "setting": "[11]", "value": "1.03 fold enrichment (6-mer frequency, TF over GST control)"},
      {"measurement": "binding signal", "setting": "[12]", "value": "1 fold enrichment (6-mer frequency, TF over GST control)"},
      {"measurement": "binding signal", "setting": "[13]", "value": "1.06 fold enrichment (6-mer frequency, TF over GST control)"}
    ]}
  ]
}
